Each structure is given as a SMILES string. About 1,700 (0.5%) of roughly 340,000 compounds were called active. Shown is part of a subset that was picked to be rich in actives. A number with no mark means an inactive call. Cut-off read from the data, not from the text of the source: active = inhibition above about 40%; inactive = the rest.

For the assay, the target named is Cysteine protease ATG4B (Homo sapiens) (UniProt Q9Y4P1). Briefly: blockers of ATG4B cysteine protease activity – biochemical, fluorescence, uHTS, primary screen (AID 504462). The settings on record: ATG4B cleavage of LC3-PLA2, NBD-HPC fluorescence, 1 h; at 8.33 µM; hits give high values.
Chain of Cysteine protease ATG4B (Homo sapiens) (Q9Y4P1 whole entry, looked up): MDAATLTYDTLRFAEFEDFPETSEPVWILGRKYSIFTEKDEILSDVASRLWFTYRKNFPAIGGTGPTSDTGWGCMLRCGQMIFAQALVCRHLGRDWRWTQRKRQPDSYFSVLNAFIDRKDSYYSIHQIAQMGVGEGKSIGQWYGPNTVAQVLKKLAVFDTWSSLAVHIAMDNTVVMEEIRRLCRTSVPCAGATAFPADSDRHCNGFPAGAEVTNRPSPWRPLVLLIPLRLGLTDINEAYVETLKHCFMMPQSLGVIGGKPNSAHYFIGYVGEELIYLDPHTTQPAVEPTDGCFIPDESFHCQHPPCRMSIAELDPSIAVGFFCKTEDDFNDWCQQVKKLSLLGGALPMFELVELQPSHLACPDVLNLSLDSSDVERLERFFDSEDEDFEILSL
The term inhibition denotes the drop in the measured response relative to a control, in per cent. As for `COc1cnc(-c2ccccn2)nc1Oc1ccc(C(C)(C)C)cc1`, the inhibition was 59.3% (active). The value for `N#Cc1c(NC(=O)C2CC(Cl)=CCC2C(=O)O)sc2c1CCCCC2` (stereo unspecified) was -4.77%; that for `O=C(c1cnn(-c2ccc(Cl)cc2)c1)c1ccccc1O` was 14.8%. With `COc1ccc(C(=O)CC(=O)c2ccc(C)cc2)c(O)c1`, the inhibition was 1.97%. The value for `Cc1ccc(C)c2c1cc(C)c1nnc(SCC(=O)Nc3cccc(C(=O)O)c3)n12` was -4.22%. As to `O=C(c1ccc(Cl)c([N+](=O)[O-])c1)N1CCN(c2ccccc2)CC1`, the inhibition was -2.12%. Take `Nc1nc(SCC(=O)NCCN2CCOCC2)nc2sc3c(c12)CCC3`: the inhibition is -9.91%. Under `CCOc1ccc(-n2c(SC(C)C(=O)OC)nc3c(c2=O)SCC3)cc1` (stereo unspecified) stands 46.2% (active); under `CC(C(=O)NCCc1ccc(S(N)(=O)=O)cc1)N1C(=O)CC(C)(C)Sc2ccccc21` (stereo unspecified), 1.71%; under `CCCCn1c(N)c(N(CC)C(=O)c2ccccc2C(F)(F)F)c(=O)[nH]c1=O`, 1.66%. The value for `CC(=O)c1ccc(S(=O)(=O)NCc2nnnn2-c2ccccc2)cc1` was -3.36%.

On to `O=C(CSc1nnc(-c2cccs2)n1Cc1ccccc1)N1CCc2ccccc2C1`, for which the inhibition was 31.5%. With `COc1ccc(-n2cnnc2SCC(=O)Nc2cccc([N+](=O)[O-])c2)cc1`, the inhibition was -7.34%. Regarding `Cc1ccc(S(=O)(=O)N(C)CC(=O)NCC(c2ccc(F)cc2)N2CCOCC2)cc1` (stereo unspecified), the inhibition was -5.42%. As to `CCCc1nc2sc3c(c2c(=O)n1NC(=O)CCCl)CCCC3`, the inhibition is 10.3%.

Take `CCOCC(=O)Nc1ncc(S(=O)(=O)c2ccc([N+](=O)[O-])cc2)s1`: the inhibition was -0.99%. In the case of `CCCCn1c(N)c(N(CC(C)C)C(=O)CSc2ccc([N+](=O)[O-])cc2)c(=O)[nH]c1=O`, the inhibition is 8.17%. For `COc1ccccc1C1=Nc2cccc3cccc(c23)N1`, the inhibition was 12.2%. In the case of `C[C@@H]1ON(C)[C@H]2C[C@H]3c4cc(N5CCN(C)CC5)ccc4CCN3C(=O)[C@@H]12`, the inhibition was -6.52%. With `CCSC(C)CC1C/C(=N/O)c2c(C)noc2C1` (stereo unspecified), the inhibition is -1.06%. Regarding `COc1ccc(NS(=O)(=O)c2cc(NC(=O)COc3ccccc3F)ccc2OC)cc1`, the inhibition is -14.9%.

As to `O=C(COC(=O)c1cc(=O)[nH]c2ccccc12)Nc1nc(-c2cccc(Br)c2)cs1`, the inhibition is -32.4%.

With `Cc1ccc(-c2csc(-c3c[nH]c4ccccc34)n2)cc1`, the inhibition was 4.81%. In the case of `O=C(O)CCn1c(SCc2cc(=O)n3ccccc3n2)nc2ccsc2c1=O`, the inhibition is -6.86%. The value for `CN(C)S(=O)(=O)c1ccc(N/C=C(\[N+](=O)[O-])S(=O)(=O)c2ccccc2)cc1` was 0.88%; that for `Cc1ccc(Sc2cc(C(=O)c3ccccc3C(=O)O)ccc2[N+](=O)[O-])cc1` was -10.7%.

As to `OC(CNCc1ccc(Cl)c(Cl)c1)c1ccccc1` (stereo unspecified), the inhibition was 40%. Turning to `O=C(C1CC1)N1CCN=C1SCc1ccc(Cl)cc1`, the inhibition was -5.2%.

With `O=C(c1noc2c1CCCC2)N1CCc2ccccc2C1`, the inhibition is 0.28%. Under `COc1ccc(NC(=O)COc2ccc(C(=O)c3ccc(F)cc3)cc2)cc1S(N)(=O)=O` stands 97.7% (active). In the case of `O=c1c2sccc2nc(SCc2cc(=O)n3ccccc3n2)n1-c1ccc(Br)cc1`, the inhibition is 47.5% (active). `S=C(NCCc1ccccc1)NCc1ccccc1Cl`: the inhibition is 48.6% (active).

With `Cn1c(SCC(=O)N/N=C/c2ccc(O)c(O)c2)nc2ccccc21`, the inhibition was -12.3%. Consider `Oc1c(Cl)cc(Cl)c(Cl)c1Cc1c(O)c(Cl)cc(Cl)c1Cl`, for which the inhibition is 87.4% (active). Turning to `CCn1c(SCC(=O)N/N=C/C=C/c2ccccc2[N+](=O)[O-])nnc1-c1ccccc1`, the inhibition was 1.16%. The value for `COc1ccc(Br)cc1C(=O)Nc1cccc(C)c1C` was 7.75%; that for `Cc1cccc(N2O[C@H]3C=CC2CCCC3)n1` was -2.38%.

On to `Cc1ccc(CCC(=O)Nc2ncc(Cc3cc(Cl)ccc3Cl)s2)o1`, for which the inhibition was 0.02%.

`Cn1cccc1/C=C1\SC(=S)N(NC(=O)c2ccc(Cl)cc2)C1=O`: the inhibition is 11.7%. For `Cc1ccc(Nc2cc(=O)n(C3CCCCC3)c(=O)[nH]2)cc1C`, the inhibition is 49.4% (active). Consider `COc1ccc(C)cc1NC(=O)CSc1nnc2ccc(-c3ccccn3)nn12`, for which the inhibition was -1.16%.

For `O=C1c2ccccc2C(=O)N1CCCc1nc(-c2ccccc2)no1`, the inhibition was 3.08%. On to `COc1ccccc1CCNC(=O)CSc1nnc2ccc(-c3cccnc3)nn12`, for which the inhibition was 0.74%.

Consider `Cc1c(Cl)c([N+](=O)[O-])nn1CCCC(=O)NC(C)c1ccccc1` (stereo unspecified), for which the inhibition was 19.6%. Consider `CCN1CCN(c2c(Cl)cccc2NC(=O)c2ccc(Br)o2)CC1`, for which the inhibition was 56.4% (active). Consider `O=C(Nc1cccc(F)c1)NC1CCCc2ccccc21` (stereo unspecified), for which the inhibition is 72.2% (active). Turning to `CC1Cc2ccccc2N1C1=CC(=O)CC(C)(C)C1` (stereo unspecified), the inhibition is -2.3%.

With `O=C(c1ccc(S(=O)(=O)N2CCCC2)cc1)N1CCN(c2ccccc2F)CC1`, the inhibition is 0.98%. For the molecule `CCCCn1c(N)c(N(CCC(C)C)C(=O)CC2OC(=O)c3ccccc32)c(=O)[nH]c1=O` (stereo unspecified), the inhibition is -0.15%. Turning to `C#CCOCCOCCOCCNc1nc(N2CCN(C(=O)Cn3cc(CCO)nn3)CC2)nc(N2CCN(C(=O)Cn3cc(CCCN=C(N)N)nn3)CC2)n1`, the inhibition is -2.83%. For the molecule `CCn1c2ccccc2c2cc(CC(N)=O)ccc21`, the inhibition was 25%.

For the molecule `O=C(COC(=O)c1cc2c(s1)CCCC2)NCc1ccccc1Cl`, the inhibition is 40.4% (active). Under `CC1CCN(CC(=O)c2c[nH]c3ccccc23)CC1` stands -5.44%. Consider `CCOc1ccc(CC(=O)NCCS(=O)(=O)N2CCN(c3ccccc3)CC2)cc1`, for which the inhibition is -6.99%. Consider `CC(=O)c1cc(-c2ccccc2)n(CCC(=O)NC2CCCCCC2)c1C`, for which the inhibition was -4.01%. Turning to `CC1CCN(Cc2nc3c(c(=O)n(C)c(=O)n3C)n2CCc2ccccc2)CC1`, the inhibition was -1.37%.

Regarding `N#Cc1c(-c2ccccc2)nc(SCc2cccc(C(F)(F)F)c2)[nH]c1=O`, the inhibition was 34.9%. The value for `O=C1C(=O)N(CC2COc3ccccc3O2)c2ccccc21` (stereo unspecified) was 72.1% (active); that for `Cc1ccccc1-n1c(C)cc(/C=C2\NC(=O)NC2=O)c1C` was -2.07%; that for `Cc1nc(SCC(=O)N2CCc3ccccc3C2)c2c(C)c(C)sc2n1` was 71.6% (active). Take `CCOC(=O)C1=C(C)c2ccccc2OC1(C)C(=O)OCC` (stereo unspecified): the inhibition is 2.41%. With `COCCCNC(=S)NC(=O)c1ccc([N+](=O)[O-])cc1`, the inhibition was -7.22%. For the molecule `Cc1cccc(C)c1N1C(=O)CN(Cc2ccccc2)C1=S`, the inhibition was 82.4% (active). Take `CC1CN(Cc2ccccc2)C(=S)NC1=O` (stereo unspecified): the inhibition is -11%. Under `CCOC(=O)c1c(-c2ccccc2)oc2cc(Br)c(O)cc12` stands -6.47%; under `Fc1ccccc1N=C1Nc2cccc3cccc1c23`, -6.86%. Under `Cc1ccc(CNC(=O)c2ccccc2CCc2ccccc2)cc1` stands 46.1% (active); under `COc1cccc(N2C(=O)CN(Cc3ccccc3)C2=S)c1`, 25.8%; under `Fc1cccc(Cl)c1CSc1ccc(-c2ccco2)nn1`, 41.7% (active).

For the molecule `CCc1ccccc1NC(=O)/C(=C/c1ccccc1)c1ccccc1`, the inhibition is 59.5% (active). Regarding `NC(=O)Cc1ccc2sc(-c3ccccc3)nc2c1`, the inhibition is 71.4% (active). On to `O=C(Nc1cccc(Cl)c1N1CCOCC1)c1ccc2c(c1)OCCO2`, for which the inhibition was 33.9%. `COC(=O)c1ccc(CNC(=O)Cn2cc(C)c(=O)[nH]c2=O)cc1`: the inhibition is -5.77%. As to `CCN(CC)S(=O)(=O)c1ccc2c3c(cccc13)C(=O)S2`, the inhibition was -12.5%. Consider `O=C(COc1ccc(Br)cc1F)NCC1(N2CCCCC2)CCCCC1`, for which the inhibition was 1.03%.

For the molecule `COc1ccccc1S(=O)(=O)c1c(C)cc(C)[nH]c1=O`, the inhibition is -5.56%.

Turning to `CC(C)CC(=O)NC(=S)Nc1ccc(F)cc1F`, the inhibition is 0.36%.

With `COc1ccc(-c2[nH]nc3c2C(c2ccncc2)C(C#N)=C(N)O3)cc1` (stereo unspecified), the inhibition is -11%.

As to `Cc1c(Cl)cccc1NC(=O)NCCCN1CCCC1=O`, the inhibition is 2.74%.

As for `CCn1nnc(NC(=O)c2cc(Cl)c(OC)c(Cl)c2)n1`, the inhibition was -1.88%. Regarding `Fc1ccccc1CNC(=S)Nc1ccc(Cl)cc1`, the inhibition was 23.2%. With `CC(C)(C)c1ccc(Oc2ccc(N)cc2)cc1`, the inhibition was 7.75%. Under `Cn1c(SCc2c(F)cccc2Cl)nnc1-c1cnccn1` stands -6.8%; under `CC1O[C@H](OC2C(COC3OC(CO)C(O)[C@H](O)C3O)OC(OC3CC[C@]4(C)C(CC[C@@]5(C)[C@@H]4C=C[C@]46OC[C@@]7(CCC(C)(C)C[C@H]74)C(O)C[C@@]56C)C3(C)C)C(O)C2O)C(O)C(O)C1O` (stereo partly specified), -8.64%; under `CCCCN(C(=O)CSCC(=O)Nc1ccc(OC)cc1)c1c(N)n(CCC)c(=O)[nH]c1=O`, -1.8%. With `CCOC(=O)C1=C(C)N(C[C@@H]2CC[C@@H](Cc3ccc(-c4ccccc4)cc3)O2)C(=O)NC1c1ccc([N+](=O)[O-])cc1` (stereo partly specified), the inhibition was 1.26%. On to `COc1ccc(CNC(=O)C2CCN(S(=O)(=O)c3ccc(SC)cc3)CC2)cc1`, for which the inhibition is -7.7%. `Cc1cccc(C=CC(=O)c2ccc(Cl)cc2)c1`: the inhibition is -4.71%.

With `CC(=O)c1c(C)n(-c2ccc(N(C)C)cc2)c2ccc(OCC(N)=O)cc12`, the inhibition is 82.1% (active). Under `O=C(c1ccc(CSc2ccccc2)cc1)N1CCCCCC1` stands 15.3%; under `CN(C)c1cc(N)c2ccccc2n1` (tested in a mixture with another compound), -6.07%; under `S=C(NCc1ccc2c(c1)OCO2)NCc1ccco1`, 7%. For the molecule `COc1cc(OC)cc(C(=O)Nc2ccc(-c3nc4ccccc4o3)c(O)c2)c1`, the inhibition was 1%. Turning to `COc1ccc(/C=C2/CCCc3ccccc3C2=O)cc1`, the inhibition was 42.3% (active).

`Cn1c2ccccc2c2c(C(=O)N3CCN(c4ccc(F)cc4)CC3)cn(C3CCCC3)c(=O)c21`: the inhibition is -29.5%. With `CC1CCCC(NC(=O)c2cc(-c3ccncc3)nc3ccccc23)C1C` (stereo unspecified), the inhibition is -8.76%.

Source of the values: PubChem BioAssay AID504462 (Sanford-Burnham Center for Chemical Genomics, 2011).
